Experimental findings from PubChem BioAssay (NCATS) are described below.

Structures are written as SMILES. Records with an inconclusive call do not appear. Where a call stands in place of a potency, no number is given. Active and inactive are the calls of the source. Calls come from the whole dose curve; as a rule, active = well fitted inhibition curve with a large enough effect; inconclusive = small, poorly fitted or top-dose-only effect; inactive = flat fitted curve, though single readings scatter. Peptide text beside a SMILES is read from it.
Potency is the fitted concentration of half-maximal effect.

The assay relates to W2. Briefly: qHTS profiling for inhibitors of Plasmodium falciparum proliferation (AID 504749). Note: nearly all actives have a fitted effect of over 60% in size. The following applies: P. falciparum in erythrocytes, SYBR Green DNA, 72 h; series mostly up to 28.7 µM. In outline:
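P. falciparum-infected erythrocytes (0.3% parasitemia, 2.5% hematocrit final) were exposed to compounds for 72 h at 37 C in 5% CO2, then lysed with SYBR Green buffer overnight at room temperature; parasite DNA fluorescence was normalized to artemisinin and DMSO controls.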
Regarding `O=C(O)CN(CCN(CC(=O)O)CC(=O)O)CC(=O)O`, the Potency result is “inactive”.
Turning to `Cc1cn([C@H]2C[C@H](O)[C@@H](CO)O2)c(=O)[nH]c1=O`, the Potency entry is “inactive”.
For `O=C1CSC2(CCN(CCCN3c4ccccc4Sc4ccc(Cl)cc43)CC2)N1` the value was 4.78 µM (active).
The same measure for `COC(F)(F)C(Cl)Cl`: “inactive”.
The same measure for `CC(C)=O`: “inactive”; for `CCN(CC)Cc1cc(Nc2ccnc3cc(Cl)ccc23)ccc1O`: 0.051 µM (active); for `CCCCCCCCCCCCCCCC(=O)OCC(COC(=O)CCCCCCCCCCCCCCC)OC(=O)CCCCCCCCCCCCCCC`: “inactive”.
Turning to `Cc1ccccc1`, the Potency result is “inactive”.
For `Cc1cc(C(=O)NNCc2ccccc2)no1` the value was “inactive”; for `C[C@H]1C[C@H]2[C@@H]3CCC4=CC(=O)C=C[C@]4(C)[C@@]3(F)[C@@H](O)C[C@]2(C)[C@@]1(O)C(=O)CO`, “inactive”; for `CC(NNC(=O)c1ccccc1)c1ccccc1` (centres undefined), “inactive”.
For `CCOC(C)=O` the value was “inactive”; for `O=S(=O)(O)c1ccc2c(N=Nc3ccc(S(=O)(=O)O)c4ccccc34)c(O)c(S(=O)(=O)O)cc2c1`, “inactive”.
With `COc1cc(-c2ccc(-[n+]3nc(-c4ccccc4)nn3-c3ccc([N+](=O)[O-])cc3)c(OC)c2)ccc1-[n+]1nc(-c2ccccc2)nn1-c1ccc([N+](=O)[O-])cc1`, the Potency was 12 µM (active).
With `CCCC(=O)O[C@]1(C(=O)CCl)[C@H](C)C[C@@H]2[C@H]3CCC4=CC(=O)C=C[C@]4(C)[C@@]3(F)C(=O)C[C@@]21C`, the Potency was 1.51 µM (active).
In the case of `COC(=O)CCC(=O)CN`, the Potency entry is “inactive”.
For `CC[N+](C)(C)Cc1ccccc1Br` the value was “inactive”.
Turning to `CC1=C(/C=C/C(C)=C/C=C/C(C)=C/C=C/C=C(C)/C=C/C=C(C)/C=C/C2=C(C)C(=O)CCC2(C)C)C(C)(C)CCC1=O`, the Potency result was “inactive”.
The same measure for `C[C@@H]1CCC2[C@@H](C)[C@@H](O)O[C@@H]3O[C@@]4(C)CC[C@@H]1[C@@]23OO4` (some centres undefined): 0.0005 µM (active); for `CC1(C)S[C@@H]2[C@H](NC(=O)[C@@H](NC(=O)N3CCNC3=O)c3ccccc3)C(=O)N2[C@H]1C(=O)O`: “inactive”; for `C=C1C(=CC=C2CCC[C@@]3(C)[C@@H]2CC[C@H]3[C@H](C)CCCC(C)C)C[C@@H](O)C[C@@H]1O`: 9.53 µM (active).
As for `CCOC(=O)C1=C(C)NC(C)=C(C(=O)OCC)C1c1ccccc1C=CC(=O)OC(C)(C)C`, the Potency is 6.75 µM (active).
With `CC(=O)N[C@@H](CC(=O)O)C(=O)N[C@@H](CCC(=O)O)C(=O)O` (Ac-Asp-Glu-OH), the Potency result is “inactive”.
The same measure for `NC1C2CN(c3nc4c(cc3F)c(=O)c(C(=O)O)cn4-c3ccc(F)cc3F)CC12` (centres undefined): 6.75 µM (active); for `C[C@]12O[C@H](C[C@]1(O)CO)n1c3ccccc3c3c4c(c5c6ccccc6n2c5c31)CNC4=O`: 0.239 µM (active).
As to `CCOc1ccc(N=Nc2ccc(N)cc2N)cc1`, the Potency entry is “inactive”.
Take `CCNC(=O)[C@@H]1CCCN1C(=O)[C@H](CCCN=C(N)N)NC(=O)[C@H](CC(C)C)NC(=O)[C@@H](Cc1c[nH]c2ccccc12)NC(=O)[C@H](Cc1ccc(O)cc1)NC(=O)[C@H](CO)NC(=O)[C@H](Cc1c[nH]c2ccccc12)NC(=O)[C@H](Cc1cnc[nH]1)NC(=O)[C@@H]1CCC(=O)N1`: the Potency is 0.849 µM (active).
In the case of `Cc1ccccc1OCC(O)CNCCOc1ccc(C(N)=O)cc1` (centres undefined), the Potency entry was “inactive”.
For `CCCCCCOc1ccc(C(=N)N(CCCC)CCCC)c2ccccc12` the value was 3.38 µM (active).
With `Cc1c(C)c2c(c(C)c1O)CC[C@@](C)(CCC[C@@H](C)CCC[C@@H](C)CCCC(C)C)O2`, the Potency entry was “inactive”.
As to `CCCCCCC(O)C/C=C/CCCCCCCC(=O)O` (centres undefined), the Potency result was “inactive”.
For `Oc1cc(O)c2c(c1)OC(c1ccc(O)c(O)c1)C(O)C2` (centres undefined) the value was “inactive”; for `CCCC(=O)Nc1ncnc2c1ncn2C1OC2COP(=O)(O)OC2C1OC(=O)CCC` (centres undefined), “inactive”.
As for `NC(=O)c1ncn(C2OC(CO)C(O)C2O)n1` (centres undefined), the Potency entry was “inactive”.
The same measure for `Nc1ncnc2c1ncn2[C@@H]1O[C@H](COP(=O)(O)OP(=O)(O)OP(=O)(O)O)[C@@H](O)[C@H]1O`: “inactive”.
The same measure for `CC1=C(/C=C/C(C)=C/C=C/C(C)=C/CO)C(C)(C)CCC1`: 7.57 µM (active).
For `CC(Cc1ccc(O)c(O)c1)C(C)Cc1ccc(O)c(O)c1` (centres undefined) the value was 15.1 µM (active); for `Clc1cc(Cl)c(OCC#CI)cc1Cl`, 10.7 µM (active).
In the case of `CC[C@@]1(O)C(=O)OCc2c1cc1n(c2=O)Cc2cc3c([N+](=O)[O-])cccc3nc2-1`, the Potency is 4.78 µM (active).
